By inhibition is commonly meant the change of the read-out against control, counted positive when it falls.

The values that follow come from PubChem BioAssay.

The structures appear in SMILES notation. A number with no mark means an inactive call. No rule for the calls is given here.

For this assay, the target named is Pantothenate synthetase (Mycobacterium tuberculosis (strain ATCC 25618 / H37Rv)) (UniProt P9WIL5). Description: Recombinant Mtb pantothenate synthetase (PanC) inhibitors, coupled enzyme, confirmatory (AID 375).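 Also: 0% = full reaction with vehicle and 100% = no enzyme background.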 Conditions: coupled enzyme assay; at 10 µM, hits give high values.
Chain of Pantothenate synthetase (Mycobacterium tuberculosis (strain ATCC 25618 / H37Rv)) (P9WIL5 whole entry, looked up): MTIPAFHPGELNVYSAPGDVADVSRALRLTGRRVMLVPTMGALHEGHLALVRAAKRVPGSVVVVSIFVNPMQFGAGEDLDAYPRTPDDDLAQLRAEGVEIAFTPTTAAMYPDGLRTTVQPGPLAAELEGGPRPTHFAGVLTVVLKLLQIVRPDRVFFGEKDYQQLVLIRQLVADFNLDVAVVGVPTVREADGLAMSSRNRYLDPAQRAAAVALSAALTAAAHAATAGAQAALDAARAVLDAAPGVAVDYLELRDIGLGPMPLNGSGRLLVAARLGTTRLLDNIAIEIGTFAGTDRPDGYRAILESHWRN
For `Cc1ccc(S(=O)(=O)Cn2nnnc2CN(Cc2ccco2)Cc2cccs2)cc1`, the inhibition is 0%.

As for `CCC(C)NC(=O)CC1Oc2ccc(C)cc2NC1=O` (stereo not given), the inhibition is 0%.

On to `Cn1c(C(=O)NCc2cccnc2)cc2sccc21`, for which the inhibition was 0%.

As to `CCOc1cc(C(=O)N(C)Cc2cc3ccccc3[nH]c2=O)cc(OCC)c1OCC`, the inhibition was 7%.

Turning to `Cc1noc(C)c1S(=O)(=O)N1CCC(C(=O)N2CCN(Cc3ccc4c(c3)OCO4)CC2)CC1`, the inhibition was 0%.
